In PubChem BioAssay (NCATS):
Results filed as inconclusive are left out. Activity calls are given as the source filed them. Calls come from the whole dose curve; as a rule, active = well fitted curve in the direction sought with a large enough effect; inconclusive = small, poorly fitted or top-dose-only effect, or another doubt; inactive = no such curve, though single readings can be large; an effect the other way counts as inactive or inconclusive.

Tests used:
[1] = S16 Schwann cell PMP22 intronic element firefly luciferase assay (AID 624032); conditions: S16 rat Schwann cells, PMP22 element FLuc, 24 h; series mostly up to 57.5 µM; note: nearly all actives have a fitted effect of over 30% in size
Procedure, shortened: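 Luciferase reporter of PMP22 intronic-element expression in stably transfected S16 rat Schwann cells, read by ONE-Glo luminescence after 24 h compound exposure at 37 C. Activity scaled between DMSO (0%) and positive-control PTC124; concentration-effect curves quality-classified.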

ATS95 = assay: qHTS profiling for inhibitors of Plasmodium falciparum proliferation (AID 504749); note: nearly all actives have a fitted effect of over 60% in size; conditions: P. falciparum in erythrocytes, SYBR Green DNA, 72 h; series mostly up to 28.7 µM
Procedure, shortened: (§1)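 SYBR Green fluorescence of parasite DNA, read after lysis and overnight dark incubation, measured growth over 72 h in erythrocyte culture at 0.3% parasitemia and 2.5% hematocrit. Data normalised to DMSO and 0.29 uM artemisinin, with plate-drift correction.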

CP203 = assay: as above; conditions: P. falciparum in erythrocytes, SYBR Green DNA, 72 h; series mostly up to 28.7 µM
Procedure, shortened: as §1

CP215 = assay: as above; conditions: P. falciparum in erythrocytes, SYBR Green DNA, 72 h; series mostly up to 28.7 µM
Procedure, shortened: as §1

CP247 = assay: as above; conditions: P. falciparum in erythrocytes, SYBR Green DNA, 72 h; series mostly up to 28.7 µM
Procedure, shortened: as §1

CP268 = assay: as above; conditions: P. falciparum in erythrocytes, SYBR Green DNA, 72 h; series mostly up to 28.7 µM
Procedure, shortened: as §1

CP291 = assay: as above; conditions: P. falciparum in erythrocytes, SYBR Green DNA, 72 h; series mostly up to 28.7 µM
Procedure, shortened: as §1

CP297 = assay: as above; conditions: P. falciparum in erythrocytes, SYBR Green DNA, 72 h; series mostly up to 28.7 µM
Procedure, shortened: as §1

CP325 = assay: as above; conditions: P. falciparum in erythrocytes, SYBR Green DNA, 72 h; series mostly up to 28.7 µM
Procedure, shortened: as §1

CP335 = assay: as above; conditions: P. falciparum in erythrocytes, SYBR Green DNA, 72 h; series mostly up to 28.7 µM
Procedure, shortened: as §1

DIV14 = assay: as above; conditions: P. falciparum in erythrocytes, SYBR Green DNA, 72 h; series mostly up to 28.7 µM
Procedure, shortened: as §1

PC26 = assay: as above; conditions: P. falciparum in erythrocytes, SYBR Green DNA, 72 h; series mostly up to 28.7 µM
Procedure, shortened: as §1

CP266 = assay: as above; conditions: P. falciparum in erythrocytes, SYBR Green DNA, 72 h; series mostly up to 28.7 µM
Procedure, shortened: as §1

DIV17 = assay: as above; conditions: P. falciparum in erythrocytes, SYBR Green DNA, 72 h; series mostly up to 28.7 µM
Procedure, shortened: as §1

GB4 = assay: as above; conditions: P. falciparum in erythrocytes, SYBR Green DNA, 72 h; series mostly up to 28.7 µM
Procedure, shortened: as §1

ICS = assay: as above; conditions: P. falciparum in erythrocytes, SYBR Green DNA, 72 h; series mostly up to 28.7 µM
Procedure, shortened: as §1

P93_24 = assay: as above; conditions: P. falciparum in erythrocytes, SYBR Green DNA, 72 h; series mostly up to 28.7 µM
Procedure, shortened: as §1

PC49 = assay: as above; conditions: P. falciparum in erythrocytes, SYBR Green DNA, 72 h; series mostly up to 28.7 µM
Procedure, shortened: as §1

7G8 = assay: as above; conditions: P. falciparum in erythrocytes, SYBR Green DNA, 72 h; series mostly up to 28.7 µM
Procedure, shortened: as §1

CP260 = assay: as above; conditions: P. falciparum in erythrocytes, SYBR Green DNA, 72 h; series mostly up to 28.7 µM
Procedure, shortened: as §1

Measured: Potency
Potency is the fitted concentration of half-maximal effect.

CC1(C)O[C@@H]2C[C@H]3[C@@H]4CCC5=CC(=O)C=C[C@]5(C)[C@H]4C(O)C[C@]3(C)[C@]2(C(=O)CO)O1 (stereo partly specified)
not listed: CP266 | DIV17 | GB4 | ICS | P93_24 | PC49 | 7G8 | CP260
inactive: all other assays above

CC1CN(c2c(F)c(N)c3c(=O)c(C(=O)O)cn(C4CC4)c3c2F)CC(C)N1 (stereo unspecified)
not listed: CP335 | 7G8 | CP260
inactive: all other assays above

CCOC(=O)C(CCc1ccccc1)NC(C)C(=O)N1Cc2cc(OC)c(OC)cc2CC1C(=O)O (stereo unspecified)
active: 7G8 8.91 µM | CP297 10.7 µM | DIV14 6.01 µM | DIV17 5.36 µM | P93_24 5.01 µM | PC26 6.75 µM | PC49 11.2 µM
not listed: ATS95 | CP247 | CP335 | GB4 | ICS
inactive: all other assays above

C#C[C@]1(O)CC[C@H]2[C@H]3[C@H](CC[C@@]21C)C1=C(CC(=O)CC1)C[C@@H]3C
not listed: [1] | CP247 | DIV17 | ICS | 7G8
inactive: all other assays above

C/C=C1/NN(CCCN2CCN(c3cccc(Cl)c3)CC2)C(=O)N1CCOc1ccccc1
inactive: ATS95 | CP215 | CP247 | CP260 | CP266 | CP268 | CP325 | P93_24 | PC49

COc1ccc(C(=O)/C(Br)=C/C(=O)O)cc1
active: [1] 14.4 µM | 7G8 10 µM
not listed: ATS95 | CP215 | CP335 | DIV17 | GB4 | ICS
inactive: all other assays above

Nc1nc2[nH]cc(CCc3ccc(C(=O)NC(CCC(=O)O)C(=O)O)cc3)c2c(=O)[nH]1 (stereo unspecified)
inactive: [1]
active: 7G8 3.98 µM | CP215 0.601 µM | CP247 0.199 µM | CP260 0.126 µM | CP297 0.239 µM | CP335 0.135 µM | GB4 0.0849 µM | ICS 10 µM | PC49 0.562 µM

C[N+]12CCCC[C@@H]1CCC(=C(c1cccs1)c1cccs1)C2 (stereo partly specified)
active: 7G8 7.94 µM | CP203 16.9 µM | CP215 15.1 µM | CP247 10 µM | CP260 11.2 µM | CP268 15.1 µM | CP291 15.1 µM | CP335 12 µM | DIV14 6.75 µM | DIV17 10.7 µM | GB4 7.57 µM | P93_24 7.94 µM | PC26 15.1 µM | PC49 10 µM

CC1=C(c2ccc(NN=C(C#N)C#N)cc2)NNC(=O)C1
not listed: CP247 | DIV17 | GB4 | 7G8 | CP260
inactive: all other assays above

COc1ccc(S(=O)(=O)N2c3ccc(Cl)cc3[C@](O)(c3ccccc3Cl)[C@@H]2C(=O)N2CCC[C@H]2C(N)=O)cc1OC
active: 7G8 11.2 µM | ICS 10 µM
not listed: [1] | CP335 | DIV14 | PC26 | DIV17 | P93_24 | CP260
inactive: all other assays above

C[C@]12C=CC(=O)N[C@@H]1CC[C@@H]1C2CC[C@]2(C)C(C(=O)Nc3cc(C(F)(F)F)ccc3C(F)(F)F)CC[C@@H]12 (stereo partly specified)
active: 7G8 2 µM | CP260 5.01 µM | CP335 3.79 µM | ICS 3.16 µM
inactive: CP203 | CP247 | CP266 | CP325 | P93_24 | PC26

CC(=O)OC1C([N+]2(C)CCCCC2)C[C@H]2C3CC[C@H]4C[C@H](OC(C)=O)C([N+]5(C)CCCCC5)CC4(C)C3CCC12C (stereo partly specified)
inactive: [1] | 7G8 | ATS95 | CP247 | CP260 | ICS | P93_24 | PC49
active: CP297 6.01 µM | PC26 16.9 µM

CCN(CC)CCOCCOC(=O)C(CC)(CC)c1ccccc1 (tested in a mixture with another compound)
inactive: [1] | ATS95 | CP247
active: 7G8 5.62 µM | CP203 4.26 µM | DIV14 1.9 µM | DIV17 1.51 µM | GB4 8.49 µM

Cc1cc(O)c2c(c1)OC1(C)CCC3C(C)(C)CCCC34COC2C14 (stereo unspecified)
inactive: CP260 | CP291 | CP325
active: [1] 28.7 µM | 7G8 8.91 µM | DIV14 8.49 µM | DIV17 15.1 µM | GB4 15.1 µM | ICS 6.31 µM

C/C(=C(/CCOC(=O)C(C)C)SS/C(CCOC(=O)C(C)C)=C(\C)N(C=O)Cc1cnc(C)nc1N)N(C=O)Cc1cnc(C)nc1N
not listed: [1] | GB4
inactive: all other assays above

Cc1cnc(NC(=O)C2C(=O)c3ccccc3S(=O)(=O)N2C)s1 (stereo unspecified)
not listed: CP266 | 7G8
inactive: all other assays above

CCOc1ccccc1O[C@@H](c1ccccc1)[C@@H]1CNCCO1
inactive: [1] | CP215 | CP266 | CP268 | CP291 | CP325
active: 7G8 5.01 µM | DIV14 1.69 µM | DIV17 1.9 µM | ICS 5.01 µM | P93_24 10 µM | PC49 2.24 µM

O=C(O)C[CH2][Ge](=[O])[O][Ge](=[O])[CH2]CC(=O)O
inactive: all assays above

C=C1CC[C@H](O)C/C1=C/C=C1\CCC[C@]2(C)[C@@H]([C@H](C)CCCC(C)(C)O)CC[C@@H]12
inactive: CP203 | CP266 | CP268 | CP291 | CP325
active: 7G8 10 µM | CP247 8.91 µM | CP297 13.5 µM | DIV17 15.1 µM | ICS 7.94 µM

C=C1N[C@]2(C(=O)COC(C)=O)[C@@H](C[C@H]3[C@@H]4CCC5=CC(=O)C=C[C@]5(C)[C@H]4[C@@H](O)C[C@@]32C)O1
inactive: [1] | CP247 | CP266 | CP297 | DIV14 | DIV17 | GB4 | PC49

CNC1CCc2cc(OC)c(OC)c(OC)c2-c2ccc(OC)c(=O)cc21 (stereo unspecified)
not listed: [1] | CP247 | DIV14 | DIV17 | ICS | P93_24 | 7G8
inactive: all other assays above

C=C1CC[C@H](O)C/C1=C/C=C1\CCC[C@]2(C)[C@@H]([C@H](C)CC[C@@H](O)C(C)(C)O)CC[C@@H]12
inactive: CP203 | CP215 | CP266 | CP268 | CP325 | PC49
active: 7G8 8.91 µM | DIV14 13.5 µM | DIV17 13.5 µM | ICS 10 µM | PC26 15.1 µM

CCC1OC(=O)C[C@H](O)C(C)[C@@H](O[C@@H]2OC(C)C(O)C(N(C)C)C2O)C(CCN2CC(C)CC(C)C2)CC(C)C(=O)/C=C/C(C)=C\[C@@H]1COC1OC(C)C(O)C(OC)C1OC (stereo partly specified)
active: CP260 11.2 µM | CP335 9.53 µM | GB4 7.57 µM | ICS 10 µM
inactive: [1]
